# Inconclusive results are not listed. Unmarked numbers belong to inactive results. Active and inactive are the calls of the source. Calls follow the shape of the dose curve; as a rule, active = well fitted cell-killing curve with a large enough effect; inconclusive = small, poorly fitted or top-dose-only effect, or effect the other way; inactive = no such curve, though single readings can be large or run the other way.
# Key:
# [1] = Quantitative High-Throughput drug screen in 47 multiple myeloma cell lines against the NCATS MIPE library collection: OCIMY1_PLB cell viability assay (AID 1918979); settings: OCI-MY1 myeloma viability, CellTiter-Glo ATP, 48 h; series mostly up to 45.8 µM; also: nearly all actives have a fitted effect of over 35% in size;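 as to viability: 100% = DMSO-only wells and 0% = cell-free media-only wells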
# Method in brief: (§1)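 Cells were exposed to library compounds for 48 hours, after which ATP was measured by CellTiter-Glo. Signal was taken as median relative luminescence units.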
# [2] = Quantitative High-Throughput drug screen in 47 multiple myeloma cell lines against the NCATS MIPE library collection: MM1S_ATCC cell viability assay (AID 1918980); settings: MM1S myeloma viability, CellTiter-Glo ATP luminescence, 48 h; series mostly up to 45.8 µM; also: nearly all actives have a fitted effect of over 45% in size
# Method in brief: as §1
# [3] = Quantitative High-Throughput drug screen in 47 multiple myeloma cell lines against the NCATS MIPE library collection: MM1R_ATCC cell viability assay (AID 1918981); settings: MM1R multiple myeloma cells, CellTiter-Glo viability, 48 h; series mostly up to 45.8 µM; also: nearly all actives have a fitted effect of over 35% in size
# Method in brief: as §1
# [4] = Quantitative High-Throughput drug screen in 47 multiple myeloma cell lines against the NCATS MIPE library collection: LP1_DSMZ cell viability assay (AID 1918982); settings: LP1 myeloma viability, CellTiter-Glo ATP luminescence, 48 h; series mostly up to 45.8 µM; also: nearly all actives have a fitted effect of over 35% in size
# Method in brief: as §1
# [5] = Quantitative High-Throughput drug screen in 47 multiple myeloma cell lines against the NCATS MIPE library collection: KMS28PE_JCRB cell viability assay (AID 1918983); settings: KMS28PE multiple myeloma viability, CellTiter-Glo ATP, 48 h; series mostly up to 45.8 µM; also: nearly all actives have a fitted effect of over 35% in size
# Method in brief: as §1
# [6] = Quantitative High-Throughput drug screen in 47 multiple myeloma cell lines against the NCATS MIPE library collection: L363_DSMZ cell viability assay (AID 1918984); settings: L363 myeloma viability, CellTiter-Glo ATP luminescence, 48 h; series mostly up to 45.8 µM; also: nearly all actives have a fitted effect of over 40% in size
# Method in brief: as §1
# [7] = Quantitative High-Throughput drug screen in 47 multiple myeloma cell lines against the NCATS MIPE library collection: KMS34_JCRB cell viability assay (AID 1918985); settings: KMS34 myeloma viability, CellTiter-Glo ATP luminescence, 48 h; series mostly up to 45.8 µM; also: nearly all actives have a fitted effect of over 40% in size
# Method in brief: as §1
# [8] = Quantitative High-Throughput drug screen in 47 multiple myeloma cell lines against the NCATS MIPE library collection: OCIMY7_PLB cell viability assay (AID 1918987); settings: OCI-MY7 myeloma viability, CellTiter-Glo ATP, 48 h; viability (% of DMSO): at 45.8 µM (top of the series); also: nearly all actives have a fitted effect of over 65% in size
# Method in brief: as §1
# [9] = Quantitative High-Throughput drug screen in 47 multiple myeloma cell lines against the NCATS MIPE library collection: OCIMY5_PLB cell viability assay (AID 1918988); settings: OCI-MY5 myeloma viability, ATP luminescence, 48 h; series mostly up to 45.8 µM; also: nearly all actives have a fitted effect of over 65% in size
# Method in brief: as §1
# [10] = Quantitative High-Throughput drug screen in 47 multiple myeloma cell lines against the NCATS MIPE library collection: SKMM1_PLB cell viability assay (AID 1919863); settings: SKMM1 myeloma viability, CellTiter-Glo ATP, 48 h; viability: active compounds read low; also: nearly all actives have a fitted effect of over 35% in size
# Method in brief: as §1
# [11] = Quantitative High-Throughput drug screen in 47 multiple myeloma cell lines against the NCATS MIPE library collection: U266_ATCC cell viability assay (AID 1919864); settings: U266 myeloma viability, CellTiter-Glo ATP luminescence, 48 h; series mostly up to 45.8 µM; also: nearly all actives have a fitted effect of over 35% in size
# Method in brief: as §1
# [12] = Quantitative High-Throughput drug screen in 47 multiple myeloma cell lines against the NCATS MIPE library collection: XG6_PLB cell viability assay (AID 1919865); settings: XG6 myeloma viability, CellTiter-Glo ATP luminescence, 48 h; series mostly up to 45.8 µM; also: nearly all actives have a fitted effect of over 40% in size
# Method in brief: as §1
# [13] = Quantitative High-Throughput drug screen in 47 multiple myeloma cell lines against the NCATS MIPE library collection: XG1_PLB cell viability assay (AID 1919866); settings: CellTiter-Glo ATP, 48 h; series mostly up to 45.8 µM; also: nearly all actives have a fitted effect of over 35% in size
# Method in brief: as §1
# [14] = Quantitative High-Throughput drug screen in 47 multiple myeloma cell lines against the NCATS MIPE library collection: VP6_DJ cell viability assay (AID 1919867); settings: ATP luminescence, 48 h; series mostly up to 45.8 µM; also: nearly all actives have a fitted effect of over 40% in size;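 as to viability (% of DMSO): 100% = DMSO-only wells and 0% = wells with media alone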
# Method in brief: as §1
# [15] = Quantitative High-Throughput drug screen in 47 multiple myeloma cell lines against the NCATS MIPE library collection: UTMC2_PLB cell viability assay (AID 1919868); settings: CellTiter-Glo ATP luminescence, 48 h; viability (% of DMSO control): at 45.8 µM (top of the series); also: nearly all actives have a fitted effect of over 55% in size;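 as to viability (% of DMSO control): 100% = DMSO-only wells and 0% = media-only wells without cells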
# Method in brief: as §1
# [16] = Quantitative High-Throughput drug screen in 47 multiple myeloma cell lines against the NCATS MIPE library collection: PE2_PLB cell viability assay (AID 1919869); settings: PE2_PLB myeloma cells viability, ATP luminescence, 48 h; series mostly up to 45.8 µM; also: nearly all actives have a fitted effect of over 35% in size
# Method in brief: as §1
# [17] = Quantitative High-Throughput drug screen in 47 multiple myeloma cell lines against the NCATS MIPE library collection: PCM6_Riken cell viability assay (AID 1919870); settings: CellTiter-Glo ATP, 48 h; series mostly up to 45.8 µM; also: nearly all actives have a fitted effect of over 30% in size
# Method in brief: as §1
# [18] = Quantitative High-Throughput drug screen in 47 multiple myeloma cell lines against the NCATS MIPE library collection: OPM2_DSMZ cell viability assay (AID 1919872); settings: OPM2 myeloma viability, CellTiter-Glo ATP luminescence, 48 h; series mostly up to 45.8 µM; also: nearly all actives have a fitted effect of over 30% in size
# Method in brief: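 Viability readout: CellTiter-Glo luminescence following 5 min room-temperature incubation with reagent. Prior exposure: 48 h, 37C, humidified 5% CO2, 500 cells per well.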
# [19] = Quantitative High-Throughput drug screen in 47 multiple myeloma cell lines against the NCATS MIPE library collection: OPM1_PLB cell viability assay (AID 1918989); settings: CellTiter-Glo, 48 h; series mostly up to 45.8 µM; also: nearly all actives have a fitted effect of over 40% in size
# Method in brief: as §1
# [20] = Quantitative High-Throughput drug screen in 47 multiple myeloma cell lines against the NCATS MIPE library collection: RPMI8226_ATCC cell viability assay (AID 1919871); settings: RPMI8226 myeloma viability, CellTiter-Glo ATP luminescence, 48 h; series mostly up to 45.8 µM; also: nearly all actives have a fitted effect of over 30% in size
# Method in brief: as §1
# Potency is read from the fitted curve at half-maximal effect.
compound,measurement,setting,value
COc1cc(C)c(Sc2cnc(NC(=O)c3ccc(CNC(C)C(C)(C)C)cc3)s2)cc1C(=O)N1CCN(C(C)=O)CC1 (centres undefined),Potency,[1],14.8 µM (active)
same,Potency,[2],4.18 µM (active)
same,Potency,[3],5.9 µM (active)
same,Potency,[4],16.6 µM (active)
same,Potency,[5],9.35 µM (active)
same,Potency,[6],2.96 µM (active)
same,Potency,[7],14.8 µM (active)
same,Potency,[8],3.32 µM (active)
same,Potency,[9],16.6 µM (active)
same,Potency,[10],20.9 µM (active)
same,Potency,[11],14.8 µM (active)
same,Potency,[12],14.8 µM (active)
same,Potency,[13],16.6 µM (active)
same,Potency,[14],8.33 µM (active)
same,Potency,[15],3.32 µM (active)
same,Potency,[16],14.8 µM (active)
same,Potency,[17],18.7 µM (active)
same,Potency,[18],20.9 µM (active)
O=c1ccn([C@@H]2O[C@H](CO)[C@H](O)[C@@H]2F)c(=O)[nH]1,Potency,[1],inactive
same,Potency,[2],5.26 µM (active)
same,Potency,[3],inactive
same,Potency,[4],inactive
same,Potency,[5],inactive
same,Potency,[6],inactive
same,Potency,[7],inactive
same,Potency,[9],inactive
same,Potency,[19],inactive
same,viability,[10],118%
same,Potency,[11],5.9 µM (active)
same,Potency,[12],7.43 µM (active)
same,Potency,[13],5.9 µM (active)
same,Potency,[18],inactive
CC(C=CC(=O)NO)=C[C@@H](C)C(=O)c1ccc(N(C)C)cc1,Potency,[1],0.372 µM (active)
same,Potency,[2],0.187 µM (active)
same,Potency,[3],0.132 µM (active)
same,Potency,[4],0.372 µM (active)
same,Potency,[5],0.296 µM (active)
same,Potency,[6],0.132 µM (active)
same,Potency,[7],0.0833 µM (active)
same,Potency,[8],0.148 µM (active)
same,Potency,[9],0.166 µM (active)
same,Potency,[19],0.332 µM (active)
same,Potency,[10],0.166 µM (active)
same,Potency,[11],0.209 µM (active)
same,Potency,[12],0.469 µM (active)
same,Potency,[13],0.332 µM (active)
same,Potency,[14],0.372 µM (active)
same,Potency,[15],0.235 µM (active)
same,Potency,[16],0.59 µM (active)
same,Potency,[17],0.469 µM (active)
same,Potency,[20],0.332 µM (active)
same,Potency,[18],0.833 µM (active)
CCC(C(=O)O)C1CCC(C)C(C(C)C(O)C(C)C(=O)C(CC)C2OC3(C=CC(O)[C@@]4(CC[C@](C)(C5CC[C@@](O)(CC)C(C)O5)O4)O3)C(C)CC2C)O1 (some centres undefined),Potency,[1],5.26 µM (active)
same,Potency,[2],2.35 µM (active)
same,Potency,[3],3.72 µM (active)
same,Potency,[4],4.69 µM (active)
same,Potency,[5],16.6 µM (active)
same,Potency,[6],0.833 µM (active)
same,Potency,[7],6.62 µM (active)
same,Potency,[8],2.96 µM (active)
same,Potency,[9],0.372 µM (active)
same,Potency,[19],1.32 µM (active)
same,Potency,[10],2.64 µM (active)
same,Potency,[12],3.32 µM (active)
same,Potency,[13],5.9 µM (active)
same,Potency,[14],2.09 µM (active)
same,Potency,[15],1.32 µM (active)
same,Potency,[16],2.64 µM (active)
same,Potency,[17],4.69 µM (active)
same,Potency,[20],2.35 µM (active)
same,Potency,[18],1.87 µM (active)
C[C@H]1O[C@H](O[C@H]2[C@H](O)[C@@H](O)[C@@H](O[C@H]3[C@H](O)[C@@H](O)C(O)O[C@H]3CO)O[C@H]2CO)[C@H](O)[C@@H](O)[C@H]1N[C@H]1C=C(CO)[C@@H](O)[C@H](O)[C@@H]1O (some centres undefined),Potency,[1],inactive
same,Potency,[2],inactive
same,Potency,[3],inactive
same,Potency,[4],inactive
same,Potency,[5],inactive
same,Potency,[6],20.9 µM (active)
same,Potency,[7],inactive
same,Potency,[19],inactive
same,viability,[10],131%
same,Potency,[12],inactive
same,Potency,[13],inactive
same,Potency,[14],inactive
same,Potency,[15],inactive
same,Potency,[16],inactive
same,Potency,[17],inactive
same,Potency,[20],inactive
same,Potency,[18],inactive
OCCNC1CCCc2c1[nH]c1ccc(-c3ccccc3)cc21 (centres undefined),Potency,[1],26.4 µM (active)
same,Potency,[2],20.9 µM (active)
same,Potency,[3],20.9 µM (active)
same,Potency,[4],23.5 µM (active)
same,Potency,[5],23.5 µM (active)
same,Potency,[6],9.35 µM (active)
same,Potency,[8],20.9 µM (active)
same,Potency,[9],18.7 µM (active)
same,Potency,[19],8.33 µM (active)
same,Potency,[10],26.4 µM (active)
same,Potency,[12],26.4 µM (active)
same,Potency,[13],9.35 µM (active)
same,Potency,[14],8.33 µM (active)
same,Potency,[17],11.8 µM (active)
same,Potency,[20],26.4 µM (active)
Cn1cc(C2=C(c3c4n(c5ccccc35)CCC(CN)C4)C(=O)NC2=O)c2ccccc21 (centres undefined),Potency,[1],20.9 µM (active)
same,Potency,[2],6.62 µM (active)
same,Potency,[3],11.8 µM (active)
same,Potency,[4],10.5 µM (active)
same,Potency,[5],18.7 µM (active)
same,Potency,[6],7.43 µM (active)
same,Potency,[7],11.8 µM (active)
same,Potency,[8],7.43 µM (active)
same,Potency,[9],8.33 µM (active)
same,Potency,[10],20.9 µM (active)
same,Potency,[11],16.6 µM (active)
same,Potency,[12],7.43 µM (active)
same,Potency,[13],7.43 µM (active)
same,Potency,[14],6.62 µM (active)
same,Potency,[16],7.43 µM (active)
same,Potency,[17],5.26 µM (active)
same,Potency,[20],18.7 µM (active)
same,Potency,[18],18.7 µM (active)
COc1cc(C=CC(=O)CC(=O)C=Cc2ccc(O)c(OC)c2)ccc1O,Potency,[1],21.5 µM (active)
same,Potency,[2],27 µM (active)
same,Potency,[3],7.62 µM (active)
same,Potency,[4],30.3 µM (active)
same,Potency,[5],17.1 µM (active)
same,Potency,[6],3.03 µM (active)
same,Potency,[7],6.79 µM (active)
same,Potency,[8],2.15 µM (active)
same,Potency,[9],12.1 µM (active)
same,Potency,[19],3.82 µM (active)
same,Potency,[10],15.2 µM (active)
same,Potency,[11],34 µM (active)
same,Potency,[12],10.8 µM (active)
same,Potency,[13],6.79 µM (active)
same,Potency,[14],9.59 µM (active)
same,Potency,[15],21.5 µM (active)
same,Potency,[16],4.81 µM (active)
same,Potency,[17],9.59 µM (active)
same,Potency,[20],30.3 µM (active)
C=CC(=O)N1CCc2ccc(-n3c(=O)ccc4cnc5ccc(-c6cnn(C)c6)cc5c43)cc21,Potency,[1],1.87 µM (active)
same,Potency,[2],2.64 µM (active)
same,Potency,[3],2.35 µM (active)
same,Potency,[4],1.48 µM (active)
same,Potency,[5],4.69 µM (active)
same,Potency,[6],0.833 µM (active)
same,Potency,[7],0.935 µM (active)
same,Potency,[8],0.833 µM (active)
same,Potency,[9],3.32 µM (active)
same,Potency,[19],0.833 µM (active)
same,Potency,[10],1.32 µM (active)
same,Potency,[11],3.32 µM (active)
same,Potency,[12],2.96 µM (active)
same,Potency,[13],1.32 µM (active)
same,Potency,[14],2.96 µM (active)
same,Potency,[15],1.05 µM (active)
same,Potency,[16],1.66 µM (active)
same,Potency,[17],1.66 µM (active)
same,Potency,[18],2.35 µM (active)

# Source: PubChem BioAssay (NCATS)
